Reference: PubChem BioAssay (NCI)
The panel holds about 79,000 compounds, 15% with a hit somewhere; the sample as a whole holds those more often. The source made the active and inactive calls. No stated cut-off is given here; in the data, active means growth inhibition above about 70%; inactive means the rest.

How the values were obtained:
[1] = NCI Yeast Anticancer Drug Screen. Data for the rad52 strain (AID 147);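 further: 0% = growth of vehicle-treated control cultures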; details: S. cerevisiae rad52 mutant growth inhibition, hits give high values
How it was run: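 Genetically altered yeast (DNA damage repair defect) treated with compound; inhibition calculated relative to vehicle.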

[2] = NCI Yeast Anticancer Drug Screen. Data for the wt1 strain (AID 149);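 further: 0% = growth of vehicle-treated wt1 cultures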; details: S. cerevisiae wt1 strain (SPY 50644) growth inhibition, hits give high values
How it was run: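 wt1 yeast, compound-treated; % growth inhibition vs vehicle control.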

[3] = NCI Yeast Anticancer Drug Screen. Data for the rad50EPP+ strain (AID 151);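 further: 0% = growth of vehicle-treated control cultures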; details: S. cerevisiae rad50 mutant strain, hits give high values
How it was run: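 Strain rad50EPP+; compound exposure; % growth inhibition vs vehicle.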

[4] = NCI Yeast Anticancer Drug Screen. Data for the mgt1 strain (AID 153); details: S. cerevisiae mgt1 mutant growth inhibition, hits give high values
How it was run: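 Read-out: yeast growth inhibition vs vehicle control. Strain mgt1, drawn from a panel altered in DNA damage repair or cell cycle control.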

[5] = NCI Yeast Anticancer Drug Screen. Data for the rad50 strain (AID 155);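 further: 0% = growth of vehicle-only cultures of the same strain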; details: S. cerevisiae rad50 strain growth inhibition, hits give high values
How it was run: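 Genetically altered yeast (DNA repair pathway); compound treatment; growth inhibition vs vehicle ctrl.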

[6] = NCI Yeast Anticancer Drug Screen. Data for the mec2-1 strain (AID 157); details: S. cerevisiae mec2-1 strain, hits give high values
How it was run: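 Cells of the genetically defined mec2-1 yeast strain are incubated with test compound. Inhibition of growth is calculated against vehicle-treated controls.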

[7] = NCI Yeast Anticancer Drug Screen. Data for the sgs1 mgt1 strain (AID 161);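 further: 0% = growth of cultures given vehicle only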; details: S. cerevisiae sgs1 mgt1 strain, hits give high values
How it was run: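 Read-out: growth inhibition vs vehicle controls. Cells: mutant yeast strain deficient in DNA damage repair.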

[8] = NCI Yeast Anticancer Drug Screen. Data for the CLN2oe strain (AID 163);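 further: 0% = growth of vehicle-only control cultures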; details: S. cerevisiae CLN2oe strain, hits give high values
How it was run: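 Strain altered in cell-cycle control, incubated with compound; growth compared to solvent-treated controls.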

[9] = NCI Yeast Anticancer Drug Screen. Data for the cln2 rad14 strain (AID 165);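 further: 0% = growth equal to vehicle treated cultures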; details: S. cerevisiae cln2 rad14 strain, hits give high values
How it was run: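 The screen exposed genetically defined yeast (cln2 rad14) to test compounds and scored growth inhibition relative to vehicle-treated controls.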

[10] = NCI Yeast Anticancer Drug Screen. Data for the bub3 strain (AID 167); details: S. cerevisiae bub3 mutant strain, hits give high values
How it was run: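 Yeast carrying a defined mutation is treated with each compound, and growth is compared with that of vehicle-exposed cells to give inhibition.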

[11] = NCI Yeast Anticancer Drug Screen. Data for the wt2 strain (AID 169);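 further: 0% = growth of vehicle-treated yeast cultures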; details: S. cerevisiae wt2 strain growth inhibition, hits give high values
How it was run: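 Steps: yeast strain treated with compound; growth recorded; inhibition calculated relative to cultures given vehicle alone.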

[12] = NCI Yeast Anticancer Drug Screen. Data for the mlh1 strain (AID 171);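 further: 0% = growth of vehicle-treated control cultures of the same strain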; details: S. cerevisiae mlh1 strain growth inhibition, hits give high values
How it was run: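 Yeast screen: mutant strain plus compound, growth scored against vehicle control wells.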

[13] = NCI Yeast Anticancer Drug Screen. Data for the sgs1 strain (AID 173);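 further: 0% = growth of vehicle-only control cultures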; details: S. cerevisiae sgs1 mutant, hits give high values
How it was run: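 Inhibition of yeast growth served as the measure. The mutant strain was treated with each compound, and growth was normalised to cultures receiving vehicle alone.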

[14] = NCI Yeast Anticancer Drug Screen. Data for the rad18 strain (AID 177); details: S. cerevisiae rad18 mutant growth inhibition, hits give high values
How it was run: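 Inhibition values reflect reduced yeast growth compared with vehicle-treated controls, using a strain engineered with a DNA damage repair defect.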

[15] = NCI Yeast Anticancer Drug Screen. Data for the mlh1 rad18 strain (AID 175); details: S. cerevisiae mlh1 rad18 strain growth inhibition, hits give high values
How it was run: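 Compound-treated yeast growth, normalised to vehicle controls. Strain bears defined DNA repair mutations.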

[16] = at 5.0 µM (retest, dose inferred, filed as 0.5)
[17] = at 50.0 µM (retest, dose inferred, filed as 5.0)

Measured: growth inhibition

CCOC(=N)c1ccc(O)c(OC)c1
active: [10]; [17] 83% | [10]; at 50.0 µM 86.6% | [10]; at 100.0 µM 79%
inactive: [1]; at 1.2 µM -1% | [1]; at 3.7 µM 0% | [1]; at 11.0 µM 0% | [1]; at 33.0 µM 0% | [1]; at 100.0 µM -2% | [2]; at 1.2 µM -3% | [2]; at 3.7 µM -2% | [2]; at 11.0 µM -3% | [2]; at 33.0 µM -1% | [2]; at 100.0 µM -3% | [3]; at 1.2 µM -3% | [3]; at 3.7 µM -4% | [3]; at 11.0 µM -6% | [3]; at 33.0 µM -3% | [3]; at 100.0 µM 1% | [4]; at 1.2 µM -2% | [4]; at 3.7 µM -1% | [4]; at 11.0 µM -2% | [4]; at 33.0 µM -2% | [4]; at 100.0 µM -2% | [5]; at 1.2 µM -1% | [5]; at 3.7 µM 16% | [5]; [16] -2% | [5]; at 11.0 µM 11% | [5]; at 33.0 µM -1% | [5]; [17] -4% | [5]; at 50.0 µM 2% | [5]; at 100.0 µM 2% | [6]; at 1.2 µM 0% | [6]; at 3.7 µM 2% | [6]; [16] -42% | [6]; at 11.0 µM 2% | [6]; at 33.0 µM 3% | [6]; [17] -3% | [6]; at 50.0 µM -9% | [6]; at 100.0 µM 2% | [7]; [16] 0% | [7]; [17] -4% | [7]; at 50.0 µM -2.6% | [8]; at 1.2 µM -2% | [8]; at 3.7 µM -5% | [8]; at 11.0 µM 1% | [8]; at 33.0 µM -3% | [8]; at 100.0 µM -1% | [9]; [16] 2% | [9]; [17] 0% | [9]; at 50.0 µM -39.2% | [10]; at 1.2 µM 7% | [10]; at 3.7 µM 17% | [10]; [16] 30% | [10]; at 11.0 µM 48% | [10]; at 33.0 µM 66% | [11]; at 1.2 µM -3% | [11]; at 3.7 µM 6% | [11]; at 11.0 µM -3% | [11]; at 33.0 µM -1% | [11]; at 100.0 µM -2% | [12]; at 1.2 µM -2% | [12]; at 3.7 µM -3% | [12]; at 11.0 µM -2% | [12]; at 33.0 µM 1% | [12]; at 100.0 µM 1% | [13]; at 1.2 µM -3% | [13]; at 3.7 µM -5% | [13]; at 11.0 µM -4% | [13]; at 33.0 µM -3% | [13]; at 100.0 µM 3% | [14]; at 1.2 µM -1% | [14]; at 3.7 µM -3% | [14]; at 11.0 µM -3% | [14]; at 33.0 µM 0% | [14]; at 100.0 µM 14%

Oc1ccc2ccccc2c1CCc1c(O)ccc2ccccc12
inactive: [1]; at 1.2 µM 3% | [1]; at 3.7 µM 14% | [1]; at 11.0 µM 54% | [2]; at 1.2 µM 5% | [2]; at 3.7 µM 17% | [2]; at 11.0 µM 19% | [2]; at 33.0 µM 52% | [3]; at 1.2 µM 28% | [4]; at 1.2 µM 2% | [4]; at 3.7 µM 6% | [4]; at 11.0 µM 60% | [5]; at 1.2 µM 5% | [5]; at 3.7 µM 13% | [5]; [16] 15% | [5]; at 11.0 µM 68% | [6]; at 1.2 µM 7% | [6]; at 3.7 µM 15% | [6]; [16] -6% | [7]; [16] 41% | [8]; at 1.2 µM 7% | [8]; at 3.7 µM 4% | [9]; [16] 6% | [10]; at 1.2 µM -1% | [10]; at 3.7 µM 2% | [10]; [16] 45% | [11]; at 1.2 µM 7% | [11]; at 3.7 µM 16% | [11]; at 11.0 µM 38% | [11]; at 33.0 µM 66% | [12]; at 1.2 µM 5% | [12]; at 3.7 µM 8% | [13]; at 1.2 µM 7% | [13]; at 3.7 µM 19% | [13]; at 11.0 µM 51% | [15]; [16] 55% | [14]; at 1.2 µM 5% | [14]; at 3.7 µM 15% | [14]; at 11.0 µM 46%
active: [1]; at 33.0 µM 94% | [1]; at 100.0 µM 85% | [2]; at 100.0 µM 88% | [3]; at 3.7 µM 70% | [3]; at 11.0 µM 85% | [3]; at 33.0 µM 86% | [3]; at 100.0 µM 83% | [4]; at 33.0 µM 95% | [4]; at 100.0 µM 87% | [5]; at 33.0 µM 93% | [5]; [17] 94% | [5]; at 50.0 µM 95.1% | [5]; at 100.0 µM 86% | [6]; at 11.0 µM 95% | [6]; at 33.0 µM 96% | [6]; [17] 95% | [6]; at 50.0 µM 96.5% | [6]; at 100.0 µM 90% | [7]; [17] 94% | [7]; at 50.0 µM 95% | [8]; at 11.0 µM 97% | [8]; at 33.0 µM 92% | [8]; at 100.0 µM 82% | [9]; [17] 92% | [9]; at 50.0 µM 88.2% | [10]; at 11.0 µM 98% | [10]; at 33.0 µM 93% | [10]; [17] 94% | [10]; at 50.0 µM 94.9% | [10]; at 100.0 µM 86% | [11]; at 100.0 µM 87% | [12]; at 11.0 µM 79% | [12]; at 33.0 µM 94% | [12]; at 100.0 µM 90% | [13]; at 33.0 µM 92% | [13]; at 100.0 µM 88% | [15]; [17] 92% | [15]; at 50.0 µM 95.2% | [14]; at 33.0 µM 91% | [14]; at 100.0 µM 85%
